# Source: a collection of fitness landscapes (doi:10.1038/s41467-024-54723-y)
# Over roughly 18,000 sequences, “TetR repression strength (sort-seq, GFP reporter)” has its median near 0.23; the highest 2% begin near 0.68. This excerpt belongs to a sample that is enriched for the highest values.
# Target: TetR (class B, Tn10) (UniProt P04483)
# Assay: TetR repression strength (sort-seq, GFP reporter) (relative to tetO2 = 1); higher = stronger repression
# Conditions: E. coli
# How it was run: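 Escherichia coli SIG10-MAX cells carried a low-copy plasmid library in which eight operator positions were randomized between a constitutive promoter and sfGFP, and TetR was expressed constitutively. After 5 h of growth at 37 °C in LB with 50 µg/mL chloramphenicol, 10^6 cells were FACS-sorted into 13 fluorescence bins, and each bin was Illumina-sequenced. Repression strength was the top bin index plus one minus the read-weighted mean bin, divided by the value for the unaltered operator. Across three independent transformations, only library members with ≥30 reads in every replicate and a CV ≤0.5 were averaged.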
# Sequence of TetR (class B, Tn10) (P04483 whole entry): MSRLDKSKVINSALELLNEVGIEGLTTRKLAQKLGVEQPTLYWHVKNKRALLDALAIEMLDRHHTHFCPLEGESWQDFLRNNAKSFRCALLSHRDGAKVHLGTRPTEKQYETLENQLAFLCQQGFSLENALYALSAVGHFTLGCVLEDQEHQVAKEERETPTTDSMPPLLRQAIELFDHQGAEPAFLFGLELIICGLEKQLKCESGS
row,Sequence,TetR repression strength
1,TCCCCCTCAGTTGATGAGA,0.262
2,TCCCTCTCAGTTACTGAGA,0.703
3,TCCCTAGTAGTAGCTGAGA,0.307
4,TCCCTATCAGTGACAGAGA,0.863
5,TCCCGCATAGTTATTGAGA,0.197
6,TCCCGTCGAGTGAACGAGA,0.242
7,TCCCGACGAGTAAGTGAGA,0.0202
8,TCCCGTGTAGTAAGTGAGA,0.313
9,TCCCTTCCAGTCATTGAGA,0.225
10,TCCCGAGCAGTAACAGAGA,0.752
11,TCCCGAGGAGTGTTCGAGA,0.224
12,TCCCTTGGAGTAACAGAGA,0
13,TCCCGAGGAGTTAACGAGA,0.535
14,TCCCAGAAAGTGGCGGAGA,0.316
15,TCCCCTTGAGTTGAGGAGA,0.707
16,TCCCAATAAGTGTGCGAGA,0.242
17,TCCCAGTAAGTCAGAGAGA,0.066
18,TCCCGTCTAGTTGAGGAGA,0.24
19,TCCCTTACAGTAGCGGAGA,0.0543
20,TCCCTTAAAGTACAGGAGA,0.125
21,TCCCGAAAAGTGCAGGAGA,0.26
22,TCCCGAGTAGTAGGGGAGA,0.0701
23,TCCCTATGAGTACCAGAGA,0.857
24,TCCCGTTTAGTCGCGGAGA,0.215
25,TCCCCGTCAGTGCGCGAGA,0.229
26,TCCCAGCGAGTATGAGAGA,0.0754

row,Sequence,TetR repression strength
1,TCCCCAACAGTTAGGGAGA,0.218
2,TCCCCGTGAGTCAGAGAGA,0.963
3,TCCCTCTAAGTTGATGAGA,0.795
4,TCCCTATAAGTGGCCGAGA,0.719
5,TCCCGAGAAGTGCCTGAGA,0.178
6,TCCCAGACAGTCATCGAGA,0.368
7,TCCCTGGCAGTGATGGAGA,0.189
8,TCCCGGTTAGTTAGCGAGA,0.363
9,TCCCAGATAGTCGAAGAGA,0.115
10,TCCCTAGGAGTAACGGAGA,0.183
11,TCCCAGTTAGTCTTTGAGA,0.334
12,TCCCGTGCAGTCGTGGAGA,1
13,TCCCCTTAAGTTAATGAGA,0.515
14,TCCCCGCGAGTTGAAGAGA,0.335
15,TCCCGCTGAGTAATGGAGA,0.218
16,TCCCCGAAAGTCATAGAGA,0.452
17,TCCCTCTCAGTTCGTGAGA,0.181
18,TCCCGGTTAGTGCAAGAGA,0.415
19,TCCCAAATAGTGTGGGAGA,0.459
20,TCCCCTGGAGTTTGGGAGA,0.286
21,TCCCATTCAGTGATAGAGA,0.707
22,TCCCTGTGAGTTTGGGAGA,0.424
23,TCCCCGTAAGTACAGGAGA,0.368
24,TCCCGCTGAGTGATAGAGA,0.483
25,TCCCGCTTAGTCCGTGAGA,0.183
26,TCCCAGCAAGTGAGTGAGA,0.201

row,Sequence,TetR repression strength
1,TCCCGGGCAGTCCGCGAGA,0.163
2,TCCCCCAGAGTCGACGAGA,0.84
3,TCCCTAACAGTAATAGAGA,0.569
4,TCCCGGGAAGTTGTGGAGA,1.1
5,TCCCTGCGAGTAGTCGAGA,0.542
6,TCCCGGTTAGTTACGGAGA,0.211
7,TCCCTAACAGTTACAGAGA,0.203
8,TCCCGAACAGTGGGTGAGA,0.949
9,TCCCAACCAGTCCCGGAGA,0.12
10,TCCCTATTAGTGACTGAGA,0.345
11,TCCCATCGAGTCTGAGAGA,0.218
12,TCCCCGACAGTGACCGAGA,1.08
13,TCCCCCACAGTGGATGAGA,0.294
14,TCCCGGGGAGTGACTGAGA,0.143
15,TCCCTAGAAGTTGCGGAGA,1.2
16,TCCCTATGAGTGGCCGAGA,0.402
17,TCCCAGGCAGTGCAGGAGA,0.143
18,TCCCGAGTAGTAACGGAGA,0.461
19,TCCCTATCAGTCATCGAGA,0.747
20,TCCCATGGAGTTGGTGAGA,0.227
21,TCCCGAGCAGTAACTGAGA,0.149
22,TCCCTGTCAGTCGGGGAGA,0.154
23,TCCCATTCAGTCAATGAGA,0.457
24,TCCCGAGCAGTGAGTGAGA,0.507
25,TCCCGCTAAGTTAGGGAGA,0.286
26,TCCCTTCTAGTTGGCGAGA,0.281

row,Sequence,TetR repression strength
1,TCCCCTGGAGTCGGGGAGA,0.222
2,TCCCGATCAGTGGCCGAGA,0.565
3,TCCCGCACAGTTATAGAGA,0.275
4,TCCCGGACAGTGTAGGAGA,0.295
5,TCCCTTTAAGTCGACGAGA,0.285
6,TCCCTGTTAGTGCCAGAGA,0.193
7,TCCCAGCGAGTAGACGAGA,1.03
8,TCCCGGACAGTATATGAGA,0.304
9,TCCCGTTCAGTGATAGAGA,0.819
10,TCCCAACGAGTAATGGAGA,0.395
11,TCCCCCCGAGTCGACGAGA,0.239
12,TCCCTTATAGTACAGGAGA,0.103
13,TCCCTTTCAGTAGAGGAGA,1.01
14,TCCCTCGTAGTGGATGAGA,0.206
15,TCCCAGCGAGTGACGGAGA,0.207
16,TCCCGTTCAGTTGCTGAGA,0.512
17,TCCCTGTCAGTGAGAGAGA,0.444
18,TCCCTGAGAGTGATCGAGA,0.0416
19,TCCCTATCAGTTACCGAGA,0.663
20,TCCCTAAAAGTACAGGAGA,0.262
21,TCCCTATCAGTCGCCGAGA,0.455
22,TCCCGAGTAGTGGCTGAGA,0.311
23,TCCCTTGCAGTTACCGAGA,0.874
24,TCCCAGGCAGTAAGGGAGA,0.0777
25,TCCCGTTCAGTGAGAGAGA,0.516
26,TCCCAGGCAGTGCTTGAGA,0.113

row,Sequence,TetR repression strength
1,TCCCATTGAGTTCGAGAGA,0.29
2,TCCCAAAAAGTGTGGGAGA,0.415
3,TCCCGATCAGTGTTAGAGA,0.556
4,TCCCGTCGAGTTTGTGAGA,0.772
5,TCCCTATCAGTTTTCGAGA,0.523
6,TCCCTCACAGTGGTAGAGA,0.157
7,TCCCGTCAAGTAATAGAGA,0.331
8,TCCCTATGAGTGGGCGAGA,0.164
9,TCCCGGAAAGTCTCGGAGA,0.107
10,TCCCGATCAGTTATAGAGA,0.579
11,TCCCCACCAGTATCAGAGA,0.697
12,TCCCGAGCAGTGATCGAGA,0.708
13,TCCCGTAAAGTGGTGGAGA,0.228
14,TCCCGTCAAGTGCTTGAGA,0.848
15,TCCCGGACAGTCCGTGAGA,0.196
16,TCCCGCAAAGTCAGGGAGA,0.273
17,TCCCGAGTAGTTAAGGAGA,0.21
18,TCCCTCCCAGTGTCGGAGA,0.295
19,TCCCGCGCAGTCAGTGAGA,0.415
20,TCCCCACCAGTGGCGGAGA,0.231
21,TCCCTCCGAGTAGGTGAGA,0.222
22,TCCCTTTTAGTGAGAGAGA,0.425
23,TCCCCACGAGTTCAGGAGA,0.271
24,TCCCGTCTAGTGCGTGAGA,0.0665
25,TCCCCTAGAGTCGATGAGA,0.271
26,TCCCCACAAGTGTCAGAGA,0.352
